# In PubChem BioAssay (NCATS):
# Values without a mark were called inactive. Inconclusive results are not listed. Entries that show only a call come without a potency. The source made the active and inactive calls. Calls follow the shape of the dose curve; as a rule, active = well fitted curve in the direction sought with a large enough effect; inconclusive = small, poorly fitted or top-dose-only effect, or another doubt; inactive = no such curve, though single readings can be large; an effect the other way counts as inactive or inconclusive.
# How the values were obtained:
# [1] = qHTS to identify inhibitors of the type 1 interferon - major histocompatibility complex class I in skeletal muscle: primary screen against the NCATS Mechanism Interrogation Plate v5.0 (MIPE) Libary (AID 1347411); also: nearly all actives have a fitted effect of over 65% in size; also: potency is read from the fitted curve at half-maximal effect
# Outline: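 HLA-B HiBit myoblasts, dexamethasone-free medium + 4 ng/ml IFN-b, 24 h compound, 11-pt 1:3 from 46 uM final. Readout: Nano-Glo HiBiT lytic luminescence after 10 min lysis, RT.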
# [2] = biological target: Protein phosphatase 1D (Homo sapiens) (UniProt O15297); test: RapidFire Mass Spectrometry qHTS Assay for Modulators of WT P53-Induced Phosphatase 1 (WIP1) (AID 1347424);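 also: amount of dephosphorylated VEPPL-S-QETFS peptide product formed by WIP1; series mostly up to about 63 µM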
# Sequence of Protein phosphatase 1D (Homo sapiens) (O15297 whole entry, looked up): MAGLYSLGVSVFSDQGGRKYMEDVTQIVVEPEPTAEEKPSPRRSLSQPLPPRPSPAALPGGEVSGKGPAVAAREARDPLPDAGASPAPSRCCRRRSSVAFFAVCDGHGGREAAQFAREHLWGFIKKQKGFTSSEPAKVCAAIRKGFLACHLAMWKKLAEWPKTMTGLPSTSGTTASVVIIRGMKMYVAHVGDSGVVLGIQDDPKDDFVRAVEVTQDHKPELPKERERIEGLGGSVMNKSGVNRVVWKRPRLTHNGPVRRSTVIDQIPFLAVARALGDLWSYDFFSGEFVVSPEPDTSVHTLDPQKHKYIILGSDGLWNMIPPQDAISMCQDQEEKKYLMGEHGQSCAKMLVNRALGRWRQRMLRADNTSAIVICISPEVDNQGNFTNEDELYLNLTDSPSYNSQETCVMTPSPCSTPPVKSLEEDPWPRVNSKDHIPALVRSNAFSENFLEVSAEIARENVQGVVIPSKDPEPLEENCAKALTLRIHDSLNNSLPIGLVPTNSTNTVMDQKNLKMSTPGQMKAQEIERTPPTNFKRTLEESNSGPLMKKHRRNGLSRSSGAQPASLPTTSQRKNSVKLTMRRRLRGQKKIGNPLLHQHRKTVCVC
# Outline: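 Mass-spectrometric measurement of dephosphorylated peptide after a 5 min room-temperature reaction of 10 nM WIP1 with 2 uM phosphopeptide, following 1 h compound preincubation in 30 mM MgCl2 buffer.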
# [3] = biological target: Protein phosphatase 1D (Homo sapiens) (UniProt O15297); test: Rhodamine-PBP qHTS Assay for Modulators of WT P53-Induced Phosphatase 1 (WIP1) (AID 1347425)
# Outline: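 The read-out is the change in Rhodamine-PBP fluorescence (f1 - f0, ex 525/em 598 nm) as Pi is released, read each minute for 11 min. Final reaction: 5 nM WIP1, 10 uM phosphopeptide VEPPL-pS-QETFS, 10 uM Rh-PBP, 50 mM Tris-HCl pH 7.5, 30 mM MgCl2. Compound was preincubated with enzyme for 1 hour at room temperature.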
# [4] = Primary qHTS for inhibitors of La Crosse Virus (LACV) - induced cell death in SH-SY5Y cells (AID 1508616);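 also: top concentration of the series differs between compounds; higher means more rescue of cells from virus-induced death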
# Outline: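 Cytopathicity rescue screen: compounds pinned onto SH-SY5Y cells, which are then infected with LACV (MOI 0.01) and held 6 days at 37C. Percent activity is scaled between infected DMSO control and uninfected DMSO control.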
# [5] = biological target: Calcium and integrin-binding protein 1 (Homo sapiens) (UniProt Q99828); test: Primary qHTS for Identification of Calcium Integrin Binding Protein 1 (CIB1) Competitor (AID 1508620);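 also: GST tagged CIB1 binding a fluorescein labelled alphaIIb integrin peptide tracer; top concentration of the series differs between compounds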
# Sequence of Calcium and integrin-binding protein 1 (Homo sapiens) (Q99828 whole entry, looked up): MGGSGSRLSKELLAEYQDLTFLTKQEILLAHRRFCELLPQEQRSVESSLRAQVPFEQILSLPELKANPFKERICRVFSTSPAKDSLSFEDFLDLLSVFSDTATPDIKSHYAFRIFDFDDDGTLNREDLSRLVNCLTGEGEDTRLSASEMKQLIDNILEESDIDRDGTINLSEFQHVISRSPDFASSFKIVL
# Outline: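 Fluorescence polarization competition: CIB1-GST (1 uM final) preincubated with compound 15 min at room temperature, then FITC-labeled alphaIIb peptide (100 nM final) added for another 15 min. Polarization read at Ex 480/Em 540.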
# [6] = Validation qHTS assay for inhibitors of Activation Induced Cytidine Deaminase (AID): UDG Counterscreen signal (AID 1347427); also: potency is read from the fitted curve at half-maximal effect
# Outline: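 Fluorescence at 560 nm excitation, 665 nm emission reports UDG signal after 250 mM NaOH (2x) addition and 30 min. Enzymes (AID 1 uM, UDG 2 U/mL, at 4/3x) preincubated 10 min with compound, then 4 h with 4x 250 nM DJC20/DJC23 substrate at room temperature.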
# [7] = biological target: Single-stranded DNA cytosine deaminase (Homo sapiens) (UniProt Q9GZX7); test: Validation qHTS assay for inhibitors of Activation Induced Cytidine Deaminase (AID): AID signal (AID 1347429)
# Sequence of Single-stranded DNA cytosine deaminase (Homo sapiens) (Q9GZX7 whole entry, looked up): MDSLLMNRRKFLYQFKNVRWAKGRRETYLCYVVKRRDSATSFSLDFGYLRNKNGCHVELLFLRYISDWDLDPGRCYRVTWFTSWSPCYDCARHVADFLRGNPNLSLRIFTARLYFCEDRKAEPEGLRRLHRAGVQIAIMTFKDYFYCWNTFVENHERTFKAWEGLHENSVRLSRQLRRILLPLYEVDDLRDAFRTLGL
# Outline: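 AID+UDG coupled FRET deamination; cpds up to 114 uM final; DJC20/DJC23 substrate, 4 hr RT; NaOH stop, 30 min RT; read Ex 540/Em 590.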
# [8] = biological target: Calcium and integrin-binding protein 1 (Homo sapiens) (UniProt Q99828); test: Validation qHTS for Identification of Calcium Integrin Binding protein 1 (CIB1) Competitor (AID 1508618)
# Outline: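 CIB1-GST (1 uM final) incubated 15 min at room temperature with compounds (up to 114 uM), then FITC-labelled alphaIIb peptide (100 nM) added. FP read (Ex 480/Em 540) after 15 min, pH 7.4 buffer containing 5 mM CaCl2.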
# [9] = Counterscreen qHTS for small molecule stabilizers of the endoplasmic reticulum resident proteome: GLuc-NoTag assay (AID 1508627); also: potency is read from the fitted curve at half-maximal effect; as to activity change, negative = inhibition: series mostly up to about 76 µM
# Outline: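 Secreted GLuc lacking the SERCaMP modification is measured in SH-SY5Y cells exposed to compound for 19 h and then to thapsigargin (100 nM, 4 h) to deplete ER calcium; hits retested at 11 concentrations, up to 76.6 uM.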
smiles,measurement,setting,value
Clc1ccc(C(Cn2ccnc2)OCc2ccsc2Cl)c(Cl)c1 (stereo not drawn),Potency,[1],inactive
same,Potency,[2],inactive
same,outcome,[3],inactive
same,Potency,[4],inactive
same,Potency,[5],inactive
N=C(N)c1ccc2cc(OC(=O)c3ccc(N=C(N)N)cc3)ccc2c1,Potency,[1],inactive
same,Potency,[2],inactive
same,outcome,[3],inactive
same,Potency,[4],inactive
same,Potency,[5],inactive
CC1(C)NC(=O)N(c2ccc([N+](=O)[O-])c(C(F)(F)F)c2)C1=O,Potency,[1],inactive
same,Potency,[2],inactive
same,outcome,[3],inactive
same,Potency,[6],inactive
same,outcome,[7],inactive
same,Potency,[4],inactive
same,outcome,[8],inactive
same,Potency,[5],inactive
Cc1cccc(CN2CCN(C(c3ccccc3)c3ccc(Cl)cc3)CC2)c1 (stereo not drawn),Potency,[1],inactive
same,Potency,[2],inactive
same,outcome,[3],inactive
same,Potency,[4],inactive
same,Potency,[5],inactive
Nc1ccc(S(N)(=O)=O)cc1,Potency,[1],inactive
same,Potency,[2],inactive
same,outcome,[3],inactive
same,Potency,[4],inactive
same,Potency,[5],inactive
O=C(c1ccccc1)c1ccc2n1CCC2C(=O)O (stereo not drawn),Potency,[1],inactive
same,Potency,[2],inactive
same,outcome,[3],inactive
same,Potency,[6],inactive
same,outcome,[7],inactive
same,Potency,[4],inactive
same,outcome,[8],inactive
same,Potency,[5],inactive
O=C(O)c1cc(=O)c2c(OCC(O)COc3cccc4oc(C(=O)O)cc(=O)c34)cccc2o1,Potency,[1],inactive
same,Potency,[2],inactive
same,outcome,[3],inactive
same,Potency,[4],inactive
same,Potency,[5],inactive
same,Potency,[9],inactive
N[C@@H](Cc1cc(I)c(Oc2cc(I)c(O)c(I)c2)c(I)c1)C(=O)O,outcome,[3],inactive
CCC(C)(Oc1ccc(C2(c3ccc(OC(C)(CC)C(=O)O)cc3)CCCCC2)cc1)C(=O)O (stereo not drawn),outcome,[3],inactive
CN(C)c1ccc(O)c2c1C[C@H]1C[C@H]3[C@H](N(C)C)C(=O)C(C(N)=O)=C(O)[C@@]3(O)C(=O)C1=C2O,Potency,[9],inactive
CCOc1cc(CC(=O)N[C@@H](CC(C)C)c2ccccc2N2CCCCC2)ccc1C(=O)O,Potency,[1],inactive
same,Potency,[5],inactive
CC(=O)Nc1ccc(O)cc1,Potency,[2],inactive
same,outcome,[3],inactive
O=C1c2ccccc2-c2n[nH]c3cccc1c23,Potency,[1],16.5 µM (active)
same,Potency,[6],inactive
same,Potency,[4],inactive
same,Potency,[5],inactive
CC(C)(S)[C@@H](N)C(=O)O,"activity change, negative = inhibition",[1],-26.4% [at 5.1 µM]
same,Potency,[5],inactive
NS(=O)(=O)c1cc(C(=O)O)c(NCc2ccco2)cc1Cl,Potency,[2],inactive
same,outcome,[3],inactive
same,Potency,[4],inactive
same,Potency,[5],inactive
CN(C)c1ccc2nc3ccc(=[N+](C)C)cc-3sc2c1,Potency,[1],18.6 µM (active)
same,Potency,[4],inactive
CN(c1nccc(=O)[nH]1)C1CCN(c2nc3ccccc3n2Cc2ccc(F)cc2)CC1,Potency,[2],inactive
same,outcome,[3],inactive
same,Potency,[4],inactive
same,Potency,[5],inactive
Nc1cccc2c1CN(C1CCC(=O)NC1=O)C2=O (stereo not drawn),Potency,[2],inactive
same,outcome,[3],inactive
same,Potency,[4],inactive
same,Potency,[5],inactive
Cc1nccn1CC1CCc2c(c3ccccc3n2C)C1=O (stereo not drawn),Potency,[2],inactive
same,outcome,[3],inactive
same,Potency,[4],inactive
same,Potency,[5],inactive
Cc1ccc(NC(=O)c2ccc(CN3CCN(C)CC3)cc2)cc1Nc1nccc(-c2cccnc2)n1,Potency,[2],inactive
same,outcome,[3],inactive
same,Potency,[4],inactive
N=C(N=C(N)N)N1CCOCC1,Potency,[2],inactive
same,outcome,[3],inactive
same,Potency,[4],inactive
same,Potency,[5],inactive
CC1(C)CCC(C)(C)c2cc(NC(=O)c3ccc(C(=O)O)cc3)ccc21,Potency,[1],inactive
same,Potency,[4],inactive
same,Potency,[5],inactive
same,Potency,[9],inactive
Cc1ccc(Nc2nccc(N(C)c3ccc4c(C)n(C)nc4c3)n2)cc1S(N)(=O)=O,Potency,[2],inactive
same,outcome,[3],inactive
same,Potency,[5],inactive
CCCOc1ccc2nc(NC(=O)OC)[nH]c2c1,Potency,[2],inactive
same,outcome,[3],inactive
same,Potency,[4],inactive
same,Potency,[5],inactive
NNc1nncc2ccccc12,Potency,[2],inactive
same,outcome,[3],inactive
same,Potency,[6],39.8 µM (active)
same,Potency,[4],inactive
same,outcome,[8],inactive
same,Potency,[5],inactive
CCOC(=O)C1=C[C@@H](OC(CC)CC)[C@H](NC(C)=O)[C@@H](N)C1,Potency,[1],inactive
same,Potency,[5],inactive
C[C@H](Cc1ccc(O)c(O)c1)[C@@H](C)Cc1ccc(O)c(O)c1,Potency,[1],inactive
same,outcome,[7],inactive
same,outcome,[8],inactive
same,Potency,[9],35.5 µM (active)
COc1ccc(C2(C#N)CCC(C(=O)O)CC2)cc1OC1CCCC1 (stereo not drawn),Potency,[1],inactive
same,Potency,[5],inactive
Cc1cc(Cl)ccc1OCCCC(=O)NO,Potency,[1],inactive
same,outcome,[8],inactive
same,Potency,[5],inactive
O=c1cc(N2CCOCC2)oc2c(-c3ccccc3)cccc12,Potency,[1],inactive
same,Potency,[6],inactive
same,outcome,[7],inactive
same,Potency,[5],inactive
same,Potency,[9],inactive
COC(=O)N[C@H](C(=O)N[C@@H](Cc1ccccc1)[C@@H](O)CN(Cc1ccc(-c2ccccn2)cc1)NC(=O)[C@@H](NC(=O)OC)C(C)(C)C)C(C)(C)C,Potency,[2],inactive
same,outcome,[3],inactive
same,Potency,[4],inactive
same,Potency,[5],inactive
Cc1cccc(-c2[nH]ncc2-c2ccc3ncccc3n2)n1,Potency,[1],inactive
same,outcome,[8],inactive
same,Potency,[5],inactive
CN(C)C(=O)[C@H](O)[C@H](Cc1ccccc1)NC(=O)c1cc2cc(Cl)ccc2[nH]1,Potency,[1],inactive
same,outcome,[8],inactive
same,Potency,[5],inactive
Clc1ccc(C(Cn2ccnc2)OCc2ccc(Sc3ccccc3)cc2)c(Cl)c1 (stereo not drawn),Potency,[2],inactive
same,outcome,[3],inactive
same,Potency,[4],inactive
same,Potency,[5],inactive
Cc1ccc(C(=O)c2cc(O)c(O)c([N+](=O)[O-])c2)cc1,Potency,[2],inactive
same,outcome,[3],inactive
same,Potency,[4],inactive
same,Potency,[5],inactive
CCCCCCCCCCCCCCCCCCCCCCO,Potency,[1],inactive
same,Potency,[5],inactive
C[Se]CCC(N)C(=O)O (stereo not drawn),Potency,[1],inactive
same,Potency,[5],inactive
Cc1nc2n(c(=O)c1CCN1CCC(c3noc4cc(F)ccc34)CC1)CCCC2,Potency,[2],inactive
same,outcome,[3],inactive
same,Potency,[4],inactive
same,Potency,[5],inactive
COc1cc(C(C)=O)ccc1OCCCN1CCC(c2noc3cc(F)ccc23)CC1,Potency,[2],inactive
same,outcome,[3],inactive
same,Potency,[4],inactive
same,Potency,[5],inactive
CCOC(=O)C1=C(O)C(=O)N(Cc2ccccc2)C1,Potency,[1],inactive
same,outcome,[8],inactive
same,Potency,[5],inactive
CC(C)c1ccc2oc3nc(N)c(C(=O)O)cc3c(=O)c2c1,Potency,[2],inactive
same,outcome,[3],inactive
same,Potency,[5],inactive
C=CCc1cc(OC)c(O)c(C(=O)NCCO)c1,Potency,[2],inactive
same,outcome,[3],inactive
same,Potency,[4],inactive
same,Potency,[5],inactive
